# Experimental data as given in the supplement of paper PMC10849652.
# Of roughly 7,900 targets only a part is listed; those with a hit were picked by preference. About 0.6% of all pairs of compound and target were hits. Values without a mark were called inactive.
# What was measured:
# Assay in all cases: log2 fold change, soluble protein after heating vs DMSO (PISA); higher = thermal stabilisation; K562 cells, 10 uM, 30 min; active = over 0.2 and 3.5 SD of the protein, either way, in both replicates (recomputed)
# IRAK-1-4 Inhibitor I = compound: C1COCCN1CCN2C3=CC=CC=C3N=C2NC(=O)C4=CC(=CC=C4)[N+](=O)[O-] [IRAK-1-4 Inhibitor I]
# Summary of the method: (§1)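 Quantification of soluble protein used TMTpro 16plex LC-MS/MS, with channel sums equalised. Samples were the supernatant after 21,000xg for 90 min of pooled aliquots from K562 cells (2×10^6 cells/mL) treated with 10 μM compound for 30 min, heated for 3 min over 48°C-58°C, and extracted in PBS with 0.5% NP-40 at 4°C. Values, from duplicates, describe thermal stability against control samples on a log2 fold-change scale.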
# ibrutinib = compound: C=CC(=O)N1CCC[C@@H](n2nc(-c3ccc(Oc4ccccc4)cc3)c3c(N)ncnc32)C1 [ibrutinib]
# Summary of the method: as §1
# [1] = compound: CC(=O)c1cnc2ccc(-c3cc(Cl)c(O)c(Cl)c3)nc2c1N[C@H]1CC[C@H](CN(C)C)CC1
# Summary of the method: as §1
# ralimetinib = compound: CC(C)(C)Cn1c(N)nc2ccc(-c3[nH]c(C(C)(C)C)nc3-c3ccc(F)cc3)nc21 [ralimetinib]
# Summary of the method: as §1
# [2] = compound: CC(C)(O)CC(=O)NCCn1ccc2ncnc(Nc3ccc(Oc4cccc(C(F)(F)F)c4)c(Cl)c3)c21
# Summary of the method: as §1
# [3] = compound: CC(C)C1=C2N=C(C=C(N2N=C1)NCC3=CC=CC=C3)NCCCCCCN
# Summary of the method: as §1
# [4] = compound: CC(C)C[C@@H](C=O)NC(=O)[C@H](CC(C)C)NC(=O)[C@H](CC(C)C)NC(=O)OCc1ccccc1
# Summary of the method: as §1
# pinometostat = compound: CC(C)N(C[C@H]1O[C@@H](n2cnc3c(N)ncnc32)[C@H](O)[C@@H]1O)[C@H]1C[C@@H](CCc2nc3cc(C(C)(C)C)ccc3[nH]2)C1 [pinometostat]
# Summary of the method: as §1
# [5] = compound: CC1=C(C(CC(=O)N1)C2=CC=C(C=C2)C(F)(F)F)C(=O)NC3=C(C=C4C(=C3)C=NN4)F
# Summary of the method: as §1
# [6] = compound: CC1=C(C2=C(C=C1)C(=O)C3=CC=CC=C3N2CCCN)C
# Summary of the method: as §1
# [7] = compound: CC1=C(C=C(C=C1)NC(=O)C2=CC(=CC=C2)C(C)(C)C#N)NC3=CC4=C(C=C3)N=CN(C4=O)C
# Summary of the method: as §1
# [8] = compound: CC1=C(C=C(C=C1)NC(=O)C2=CC(=CC=C2)N(C)C)NC(=O)C3=CC=C(C=C3)O
# Summary of the method: as §1
# [9] = compound: CC1=CC=C(C=C1)SC2=C3C=C(SC3=CN=C2)C(=O)N
# Summary of the method: as §1
# [10] = compound: CC1=NC(=CC=C1)C2=C(N=C(N2)C(C)(C)C)C3=CC4=NC=CN=C4C=C3
# Summary of the method: as §1
# Nexturastat A = compound: CCCCN(Cc1ccc(C(=O)NO)cc1)C(=O)Nc1ccccc1 [Nexturastat A]
# Summary of the method: as §1
# vemurafenib = compound: CCCS(=O)(=O)Nc1ccc(F)c(C(=O)c2c[nH]c3ncc(-c4ccc(Cl)cc4)cc23)c1F [vemurafenib]
# Summary of the method: as §1
# [11] = compound: CCCS(=O)(=O)Nc1ccc(F)c(C(=O)c2c[nH]c3ncc(Cl)cc23)c1F
# Summary of the method: as §1
# [12] = compound: CCCc1cc(C)[nH]c(=O)c1CNC(=O)c1cc(-c2ccnc(N3CCN(C)CC3)c2)cc2c1cnn2C(C)C
# Summary of the method: as §1
# givinostat = compound: CCN(CC)Cc1ccc2cc(COC(=O)Nc3ccc(C(=O)NO)cc3)ccc2c1 [givinostat]
# Summary of the method: as §1
# barasertib = compound: CCN(CCCOc1ccc2c(Nc3cc(CC(=O)Nc4cccc(F)c4)[nH]n3)ncnc2c1)CCOP(=O)(O)O [barasertib]
# Summary of the method: as §1
# UniProt P55209, sequence (P55209 whole entry, looked up): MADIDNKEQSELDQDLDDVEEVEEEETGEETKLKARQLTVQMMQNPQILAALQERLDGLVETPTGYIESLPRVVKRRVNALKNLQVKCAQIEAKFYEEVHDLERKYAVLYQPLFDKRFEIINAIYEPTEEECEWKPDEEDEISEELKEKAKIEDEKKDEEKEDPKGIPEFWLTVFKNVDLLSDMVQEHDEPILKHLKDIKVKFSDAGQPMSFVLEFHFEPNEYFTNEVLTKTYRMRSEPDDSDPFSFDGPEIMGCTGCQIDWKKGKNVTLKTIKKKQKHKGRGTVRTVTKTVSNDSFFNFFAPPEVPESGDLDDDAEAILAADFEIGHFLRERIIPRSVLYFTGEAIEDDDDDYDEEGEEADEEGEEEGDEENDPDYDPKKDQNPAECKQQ
# UniProt P17568, sequence (P17568 whole entry, looked up): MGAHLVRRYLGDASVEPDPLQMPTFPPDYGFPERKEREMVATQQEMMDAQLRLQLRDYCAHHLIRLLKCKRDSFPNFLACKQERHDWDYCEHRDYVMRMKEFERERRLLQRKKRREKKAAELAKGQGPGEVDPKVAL
# UniProt Q15102, sequence (Q15102 whole entry, looked up): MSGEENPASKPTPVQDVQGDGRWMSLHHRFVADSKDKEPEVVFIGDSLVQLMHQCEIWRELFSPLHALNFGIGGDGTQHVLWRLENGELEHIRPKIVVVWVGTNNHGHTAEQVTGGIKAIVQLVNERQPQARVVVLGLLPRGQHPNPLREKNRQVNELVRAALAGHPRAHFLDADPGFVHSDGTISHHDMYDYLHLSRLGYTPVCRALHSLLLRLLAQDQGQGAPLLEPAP
# UniProt P03905, sequence (P03905 whole entry, looked up): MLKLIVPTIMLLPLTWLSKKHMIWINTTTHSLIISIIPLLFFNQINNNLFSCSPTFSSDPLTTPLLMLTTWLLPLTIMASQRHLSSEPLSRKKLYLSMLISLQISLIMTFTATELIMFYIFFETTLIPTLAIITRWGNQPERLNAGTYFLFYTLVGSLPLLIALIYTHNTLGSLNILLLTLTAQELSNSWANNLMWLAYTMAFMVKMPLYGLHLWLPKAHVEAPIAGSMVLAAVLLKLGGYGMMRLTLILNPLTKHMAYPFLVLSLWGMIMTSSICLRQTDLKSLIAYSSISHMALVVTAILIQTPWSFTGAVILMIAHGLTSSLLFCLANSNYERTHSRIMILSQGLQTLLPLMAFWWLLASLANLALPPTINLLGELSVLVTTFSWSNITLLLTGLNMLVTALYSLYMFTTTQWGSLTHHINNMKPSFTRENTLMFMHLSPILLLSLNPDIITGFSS
# UniProt O75376, sequence (O75376 whole entry, looked up): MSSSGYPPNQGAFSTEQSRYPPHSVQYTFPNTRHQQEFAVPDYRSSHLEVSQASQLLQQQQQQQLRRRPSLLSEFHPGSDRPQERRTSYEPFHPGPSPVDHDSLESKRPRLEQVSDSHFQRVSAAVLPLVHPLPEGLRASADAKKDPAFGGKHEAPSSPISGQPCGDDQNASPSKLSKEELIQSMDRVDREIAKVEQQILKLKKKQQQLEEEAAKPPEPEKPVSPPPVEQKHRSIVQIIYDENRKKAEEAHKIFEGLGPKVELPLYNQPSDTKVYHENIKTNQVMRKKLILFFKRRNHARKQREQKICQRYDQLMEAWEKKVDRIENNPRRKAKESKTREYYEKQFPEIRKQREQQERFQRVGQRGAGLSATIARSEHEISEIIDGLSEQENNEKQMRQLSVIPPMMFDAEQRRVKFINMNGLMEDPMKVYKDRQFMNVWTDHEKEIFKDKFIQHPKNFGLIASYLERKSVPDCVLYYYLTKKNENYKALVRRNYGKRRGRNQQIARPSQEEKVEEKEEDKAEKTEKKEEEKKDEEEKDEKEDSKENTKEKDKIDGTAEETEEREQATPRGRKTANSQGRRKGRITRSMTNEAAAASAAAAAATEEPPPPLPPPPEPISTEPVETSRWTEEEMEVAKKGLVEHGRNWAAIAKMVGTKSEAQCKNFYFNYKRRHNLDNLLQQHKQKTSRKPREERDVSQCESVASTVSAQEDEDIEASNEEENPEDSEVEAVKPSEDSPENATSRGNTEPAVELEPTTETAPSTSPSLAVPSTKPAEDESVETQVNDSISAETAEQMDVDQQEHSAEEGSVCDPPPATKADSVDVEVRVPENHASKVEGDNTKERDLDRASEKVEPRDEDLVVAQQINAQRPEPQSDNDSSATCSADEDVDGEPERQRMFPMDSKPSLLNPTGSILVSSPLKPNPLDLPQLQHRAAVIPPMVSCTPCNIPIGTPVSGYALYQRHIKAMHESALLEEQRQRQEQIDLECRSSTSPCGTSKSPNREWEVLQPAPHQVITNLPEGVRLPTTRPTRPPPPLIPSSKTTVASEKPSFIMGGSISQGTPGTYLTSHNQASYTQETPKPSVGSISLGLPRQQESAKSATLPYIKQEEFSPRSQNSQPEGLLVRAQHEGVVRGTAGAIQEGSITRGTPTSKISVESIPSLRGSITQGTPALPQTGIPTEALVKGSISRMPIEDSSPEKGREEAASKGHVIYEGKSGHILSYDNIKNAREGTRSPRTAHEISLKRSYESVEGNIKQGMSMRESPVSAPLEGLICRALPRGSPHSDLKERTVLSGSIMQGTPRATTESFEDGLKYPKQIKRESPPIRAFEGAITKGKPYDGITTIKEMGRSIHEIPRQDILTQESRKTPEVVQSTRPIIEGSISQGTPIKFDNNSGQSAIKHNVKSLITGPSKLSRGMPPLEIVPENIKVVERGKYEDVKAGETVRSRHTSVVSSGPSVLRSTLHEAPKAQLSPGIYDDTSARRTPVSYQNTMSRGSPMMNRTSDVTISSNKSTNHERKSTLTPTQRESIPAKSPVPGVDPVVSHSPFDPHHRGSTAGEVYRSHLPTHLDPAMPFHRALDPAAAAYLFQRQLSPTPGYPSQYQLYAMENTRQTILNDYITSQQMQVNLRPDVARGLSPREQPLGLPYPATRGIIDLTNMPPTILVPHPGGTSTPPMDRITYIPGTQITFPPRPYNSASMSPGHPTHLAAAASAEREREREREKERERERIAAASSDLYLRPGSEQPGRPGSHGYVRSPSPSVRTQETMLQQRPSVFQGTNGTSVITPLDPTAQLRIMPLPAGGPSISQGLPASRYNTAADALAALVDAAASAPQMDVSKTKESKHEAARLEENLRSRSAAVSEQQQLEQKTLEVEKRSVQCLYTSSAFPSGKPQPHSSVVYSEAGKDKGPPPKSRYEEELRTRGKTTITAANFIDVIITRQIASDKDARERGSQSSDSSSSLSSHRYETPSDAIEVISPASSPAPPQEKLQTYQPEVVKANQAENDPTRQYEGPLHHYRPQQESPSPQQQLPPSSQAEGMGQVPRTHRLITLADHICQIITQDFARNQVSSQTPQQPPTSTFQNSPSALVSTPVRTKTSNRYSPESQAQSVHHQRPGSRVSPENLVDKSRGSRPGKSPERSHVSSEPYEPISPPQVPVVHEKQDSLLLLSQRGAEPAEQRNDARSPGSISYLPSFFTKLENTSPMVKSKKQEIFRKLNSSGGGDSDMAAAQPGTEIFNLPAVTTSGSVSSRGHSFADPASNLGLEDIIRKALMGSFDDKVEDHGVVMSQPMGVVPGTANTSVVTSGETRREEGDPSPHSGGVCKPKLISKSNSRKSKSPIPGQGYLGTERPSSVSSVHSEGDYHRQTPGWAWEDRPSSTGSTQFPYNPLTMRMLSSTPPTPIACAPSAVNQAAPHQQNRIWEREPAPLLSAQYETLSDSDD
# UniProt Q14149, sequence (Q14149 whole entry, looked up): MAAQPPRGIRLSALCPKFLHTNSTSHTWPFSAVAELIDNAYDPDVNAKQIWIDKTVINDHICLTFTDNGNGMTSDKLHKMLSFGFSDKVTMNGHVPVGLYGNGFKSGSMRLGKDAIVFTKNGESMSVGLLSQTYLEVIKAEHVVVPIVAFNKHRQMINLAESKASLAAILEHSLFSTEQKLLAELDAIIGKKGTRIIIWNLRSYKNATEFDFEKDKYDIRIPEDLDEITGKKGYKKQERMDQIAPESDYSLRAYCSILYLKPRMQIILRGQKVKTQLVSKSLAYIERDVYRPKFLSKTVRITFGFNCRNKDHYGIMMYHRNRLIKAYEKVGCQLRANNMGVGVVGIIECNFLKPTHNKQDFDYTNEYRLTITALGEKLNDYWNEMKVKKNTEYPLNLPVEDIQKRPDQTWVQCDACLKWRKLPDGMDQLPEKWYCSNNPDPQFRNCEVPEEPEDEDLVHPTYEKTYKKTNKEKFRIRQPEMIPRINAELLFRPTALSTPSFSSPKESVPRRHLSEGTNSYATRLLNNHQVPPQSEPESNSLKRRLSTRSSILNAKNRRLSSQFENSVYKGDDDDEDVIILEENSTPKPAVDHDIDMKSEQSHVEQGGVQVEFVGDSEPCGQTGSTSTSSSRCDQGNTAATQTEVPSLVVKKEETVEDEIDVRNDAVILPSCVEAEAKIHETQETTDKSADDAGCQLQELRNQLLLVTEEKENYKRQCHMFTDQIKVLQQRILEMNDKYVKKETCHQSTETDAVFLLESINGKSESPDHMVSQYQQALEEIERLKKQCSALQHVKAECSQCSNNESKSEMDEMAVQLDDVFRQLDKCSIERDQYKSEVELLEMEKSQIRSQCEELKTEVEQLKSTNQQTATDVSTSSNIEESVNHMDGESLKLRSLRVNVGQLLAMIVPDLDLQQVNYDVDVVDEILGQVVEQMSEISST
# UniProt Q9H081, sequence (Q9H081 whole entry, looked up): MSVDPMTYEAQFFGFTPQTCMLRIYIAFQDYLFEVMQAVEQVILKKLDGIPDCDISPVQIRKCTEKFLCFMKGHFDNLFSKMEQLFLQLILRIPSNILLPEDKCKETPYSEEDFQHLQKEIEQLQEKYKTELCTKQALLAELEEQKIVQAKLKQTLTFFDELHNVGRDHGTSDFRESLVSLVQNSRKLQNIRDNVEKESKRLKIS
# UniProt Q96MF7, sequence (Q96MF7 whole entry, looked up): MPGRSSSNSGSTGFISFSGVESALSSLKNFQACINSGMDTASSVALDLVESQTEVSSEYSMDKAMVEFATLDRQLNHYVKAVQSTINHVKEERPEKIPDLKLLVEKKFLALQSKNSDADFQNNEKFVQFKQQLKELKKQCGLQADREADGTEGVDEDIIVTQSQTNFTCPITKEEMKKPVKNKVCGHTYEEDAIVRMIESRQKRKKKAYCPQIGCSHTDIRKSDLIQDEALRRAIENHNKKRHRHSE
Target,log2 fold change (IRAK-1-4 Inhibitor I),log2 fold change (ibrutinib),log2 fold change [1],log2 fold change (ralimetinib),log2 fold change [2],log2 fold change [3],log2 fold change [4],log2 fold change (pinometostat),log2 fold change [5],log2 fold change [6],log2 fold change [7],log2 fold change [8],log2 fold change [9],log2 fold change [10],log2 fold change (Nexturastat A),log2 fold change (vemurafenib),log2 fold change [11],log2 fold change [12],log2 fold change (givinostat),log2 fold change (barasertib)
NCKAP1 isoform 2 (UniProt Q9Y2A7),0,0.002,-0.063,0.07,-0.038,-0.047,-0.037,0.01,0.017,-0.009,0.039,0.009,0.004,0.033,0.02,0.036,0.015,0.064,0.021,-0.009
NSMCE2 (UniProt Q96MF7),-0.023,-0.171,-0.107,0.176,0.051,0.122,-0.083,-0.001,-0.056,-0.122,0.019,-0.052,0.006,0.056,0.064,-0.007,0.021,0.018,-0.076,0.078
MIS12 (UniProt Q9H081),0.024,0.026,-0.025,-0.004,-0.151,-0.087,0.06,0.006,0.019,-0.035,-0.008,-0.141,-0.004,0.044,0.056,0.074,-0.002,0.023,0.102,0.049
NAP1L1 (UniProt P55209),0.04,-0.041,-0.012,-0.003,0.021,0.017,0.021,-0.029,0.105,0.004,0.042,0.005,-0.002,0.035,-0.003,0.04,0.011,0.028,-0.08,0.061
NDUFS4 (UniProt O43181),0.076,0.029,0.062,0.015,0.022,0.007,0.274 (active),0.013,0.046,-0.193,0.03,0.024,-0.069,-0.033,0.032,-0.061,-0.06,-0.033,-0.083,-0.062
NEU1 (UniProt Q99519),-0.136,-0.069,-0.175,0.05,0.018,-0.379 (active),0.166,-0.021,0.049,-0.131,0.031,-0.048,0.029,0.118,0.068,-0.002,-0.008,0.057,0.036,0.059
NACC1 (UniProt Q96RE7),-0.026,-0.048,-0.109,-0.017,-0.058,-0.352 (active),-0.014,-0.015,0.034,-0.193,-0.043,-0.012,0.048,0.164,-0.036,0.154,0.064,0.025,0.208,0.115
NGLY1 (UniProt Q96IV0),-0.091,-0.052,-0.059,0.018,-0.07,-0.071,0.036,0.088,0.04,0.123,-0.034,-0.039,0.052,-0.016,0.102,0.009,0.026,0.016,0.036,0.024
NUMB (UniProt P49757),0.008,-0.05,-0.318 (active),0.049,-0.062,-0.086,0.053,0.061,0.047,0.079,-0.006,0.018,-0.067,-0.046,0.09,0.026,-0.002,0.004,0.02,-0.01
NDUFB7 (UniProt P17568),0.012,0.008,0.007,0.079,-0.034,-0.002,-0.055,-0.017,0.014,0.004,0.037,-0.006,0.063,0.027,0.023,0.018,-0.014,-0.124,-0.367 (active),-0.012
MORC3 (UniProt Q14149),0.021,-0.047,0.023,-0.024,-0.122,-0.051,0.002,-0.026,-0.039,0.595 (active),-0.02,-0.06,-0.025,0.059,-0.296,0.095,0.032,0.11,-0.193,0.102
MND1 (UniProt Q9BWT6),-0.022,0.069,-0.053,0.052,0.008,-0.182,0.173,0.076,0.058,0.043,0.034,0.021,0,0.025,-0.043,-0.016,-0.024,-0.091,0.048,-0.032
MT-ND4 (UniProt P03905),-0.005,-0.092,-0.236,-0.06,-0.094,-0.124,-0.054,-0.135,-0.065,0.056,-0.064,0.067,0.015,0.048,-0.155,0.004,0.016,0.014,0.058,0.156
PAFAH1B3 (UniProt Q15102),-0.041,0.008,-0.119,0.009,-0.137,-0.055,-0.078,0.023,0,0.305 (active),0,-0.096,0.098,0.03,0.019,-0.014,-0.012,0.005,-0.022,0.035
MRPS31 (UniProt Q92665),-0.057,0.014,-0.073,-0.005,-0.032,-0.086,0.057,0.034,0.026,-0.14,-0.015,-0.012,-0.041,-0.017,0.111,-0.041,0.054,-0.012,0.009,-0.007
NCOR1 (UniProt O75376),0.052,0.078,-0.46 (active),0.01,0.011,0.055,0.022,0.05,-0.084,0.093,-0.035,-0.075,-0.195,0.101,-0.079,0.01,-0.149,-0.079,0.014,-0.094
